High-throughput results: PubChem, National Center for Advancing Translational Sciences (NCATS)
Sampled rows, rich in hits. Any-hit rate of the full collection: about 2.4%.
aSyn rescue: inhibitors of alpha-synuclein toxicity in yeast; Yeast expressing alpha-synuclein, growth rescue, BacTiter-Glo, 24 h; Potency, µM (top dose mostly 46.1 µM), hits mostly activators; actives 0.14% (n = 370,000); also: nearly all actives have a fitted effect of over 65% in size
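Galactose-induced alpha-syn yeast (OD600=0.02, raffinose-pregrown) + pinned cpd, 24 hr, 30 deg C; growth by BacTiter-Glo luminescence. Growth restoration scores as activation.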
FUS yeast rescue: FUS proteinopathy suppression in yeast; S. cerevisiae FUS-expressing, growth rescue, OD600, 24 h; Potency, µM (titrated, usually from 76.6 µM), hits mostly activators; actives 0.24% (n = 390,000); AID 1347120; also: nearly all actives have a fitted effect of over 55% in size
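Toxicity suppression screen in FUS-yeast. Cells induced with 2% galactose, starting OD 0.005, treated 24hr at 30C with compounds at multiple final concentrations; growth by OD600.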
Mito fusion act: inhibitors of mitochondrial division or activators of mitochondrial fusion; S. cerevisiae fusion-defective mutant growth rescue, CellTiterGlo 48 h; Potency, µM (series often up to 46.1 µM), usual class: activators; AID 485298; actives 0.23% (n = 320,000); also: nearly all actives have a fitted effect of over 45% in size
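Temperature-sensitive fusion-defective S. cerevisiae (e.g. fzo1-1, mgm1-5) were grown with compound in YPEG medium (3% ethanol, 3% glycerol) for 48 hours at 37C. Growth rescue was measured as viability by CellTiterGlo luminescence after 10 minutes at ambient.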
Abeta rescue: compounds reversing amyloid beta toxicity in yeast | yeast expressing A-beta42, growth rescue, OD600, 48 h; response scale: 0% DMSO, 100% iron-clioquinol control | Potency, µM (highest dose often 46.1 µM), hits mostly activators | actives 0.063% (n = 410,000); also: nearly all actives have a fitted effect of over 55% in size
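Yeast growth medium received pinned compounds, then yeast cells expressing toxic A-beta were added; plates incubated at 30 C for 48 hr. Growth read as absorbance at 600 nm, normalized to DMSO and equimolar FeCl3 plus clioquinol controls.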
AT treatment: potential ataxia-telangiectasia treatment; F2112 A-T fibroblasts, KAP-1 phosphorylation AlphaLISA; neocarzinostatin DNA damage 30 min before lysis; Potency, µM (series often up to 57.5 µM), most hits filed as activators; actives 0.19% (n = 320,000); AID 485349; also: nearly all actives have a fitted effect of over 45% in size
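hTERT-immortalized A-T patient fibroblasts (F2112), 500 cells/well in OPTI-MEM, 1% FBS, got compounds for 60 min, then NCS for 30 min at 37C. Lysates were then assayed for phospho-KAP-1 by AlphaLISA (anti-pKAP1 donor, anti-KAP1 acceptor beads), 6 hr at 25C.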
TDP43 rescue: TDP-43 toxicity inhibition in yeast; TDP-43 expressing yeast growth rescue, BacTiter-Glo, 24 h; Potency, µM (series often up to 46.1 µM), usual class: activators; actives 1.8% (n = 410,000); AID 652104; also: nearly all actives have a fitted effect of over 50% in size
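Growth rescue of TDP-43-toxic yeast measured as ATP luminescence (BacTiter-Glo). Cells grown to mid-log in raffinose, induced in galactose at OD600=0.02, exposed to compound 24 hr at 30 deg C.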
Of the large screens only hits and unclear results are named; the others gave an inactive call. Calls follow the shape of the dose curve; as a rule, active = well fitted curve in the direction sought with a large enough effect; inconclusive = small, poorly fitted or top-dose-only effect, or another doubt; inactive = no such curve, though single readings can be large; an effect the other way counts as inactive or inconclusive.

CCc1cccc(NC(=O)C(Cc2ccccc2)n2cccc2)c1 (stereo not drawn)	none (no result: aSyn rescue, Mito fusion act, AT treatment)
O=C(c1cccc([N+](=O)[O-])c1)N1CCN(c2ccc(Cl)cc2)CC1	TDP43 rescue inconclusive (no result: FUS yeast rescue)
CN1c2ccccc2SC2C(c3ccccc3)=NOC21 (stereo not drawn)	TDP43 rescue 18µM (no result: Mito fusion act, AT treatment)
Cc1ccc(C2CCC3(CCC(=O)N3CCOC(=O)Nc3ccc(F)cc3)CC2)cc1 (stereo not drawn)	none (no result: aSyn rescue, Mito fusion act, Abeta rescue, AT treatment, TDP43 rescue)
CC(O)(c1cccc(F)c1)c1nc(-c2cccc(C(=O)O)c2)cs1 (stereo not drawn)	TDP43 rescue 35µM (no result: Mito fusion act, AT treatment)
CC(C)(C)c1ccc(-n2ncc3c2CCCC3NC(=O)CN2CCCCC2=O)cc1 (stereo not drawn)	Mito fusion act 4.5µM
N/C(=N\OC(=O)c1ccc(Cl)c(Cl)c1)c1cccc(CSc2ccccn2)c1	TDP43 rescue 11µM
Cc1ccc(-n2c(SCC(=O)Nc3cccc4ccccc34)nnc2-c2cnccn2)cc1	none (no result: aSyn rescue, Mito fusion act, Abeta rescue, AT treatment, TDP43 rescue)
CC(=O)c1ccc(NC2=NS(=O)(=O)c3ccccc32)cc1	none (no result: aSyn rescue, Mito fusion act, AT treatment)
CC(=O)c1cnc2nc(SCc3ccc(C)cc3)nn2c1C	none
CCn1c(SCC(=O)Nc2cccc(NC(C)=O)c2)nnc1-c1ccco1	none
CC(C)(C)C1CCc2nc(NC(=O)Cc3ccccc3)sc2C1 (stereo not drawn)	TDP43 rescue 32µM (no result: aSyn rescue, Mito fusion act, AT treatment)
CCC(=O)N1c2ccc(S(=O)(=O)CCC(=O)Nc3ccc(Br)c(C)c3)cc2CC1C (stereo not drawn)	none (no result: aSyn rescue, Mito fusion act, AT treatment)
CC(C)(C)c1ccc(C2=CC(c3ccccc3)n3ncnc3N2)cc1 (stereo not drawn)	none (no result: Mito fusion act, AT treatment)
O=C(CSc1ccc2nc(-c3ccccc3)cn2n1)Nc1ccccc1	TDP43 rescue inconclusive (no result: aSyn rescue, Mito fusion act, AT treatment)
Cc1ccc(C2=CC(c3ccc(C)cc3)n3ncnc3N2)cc1 (stereo not drawn)	aSyn rescue inconclusive, Abeta rescue inconclusive, TDP43 rescue 15.8µM (no result: Mito fusion act, AT treatment)
O=[N+]([O-])c1cccc(C(=S)N2CCN(c3ccccc3)CC2)c1	TDP43 rescue 13µM (no result: FUS yeast rescue)
Cc1ccc(N2CCN(C(=O)C(=O)c3cccc([N+](=O)[O-])c3)CC2)cc1	TDP43 rescue 16µM (no result: Mito fusion act, AT treatment)
CN1C(=O)CC(c2ccco2)Sc2ccccc21 (stereo not drawn)	FUS yeast rescue inconclusive
CCOc1ccc(C2C=C(c3ccccc3)Nc3nnnn32)cc1 (stereo not drawn)	none
Cc1cc2occ(CC(=O)NCc3cccs3)c2cc1C(C)C	Mito fusion act 16µM (no result: FUS yeast rescue)
O=C(c1ccc2ccccc2c1)C1CCCN(C(=O)c2noc3c2CCCC3)C1 (stereo not drawn)	Mito fusion act 10µM
COC(=O)CCCC1=CC2=CC(=O)C(C)(OC(=O)c3cccs3)C(=O)C2=CN1C1CC1 (stereo not drawn)	none
O=C(c1noc2c1CCCCC2)N1CCN(c2ccc(Cl)cc2)CC1	none (no result: aSyn rescue, Mito fusion act, AT treatment)
CC1=C(C(=O)N2CCOCC2)CC(CC(=O)NC2CCCCC2)C(=O)N1Cc1ccc(C(C)(C)C)cc1 (stereo not drawn)	aSyn rescue 3.5µM, TDP43 rescue inconclusive (no result: Mito fusion act, AT treatment)
CC(NC(=O)CSc1n[nH]c(-c2ccccc2Cl)n1)c1nc2ccccc2[nH]1 (stereo not drawn)	none (no result: aSyn rescue, Mito fusion act, AT treatment)
Cc1cccc(-n2c(=O)c3ccccc3n(Cc3ccccc3)c2=O)c1	TDP43 rescue 22µM (no result: aSyn rescue, Mito fusion act, AT treatment)
COc1ccc(CNC(=O)O[C@H]2CC[C@@]34CCCN3C(=O)CCC[C@H]4C2)cc1OC	none (no result: aSyn rescue, Mito fusion act, Abeta rescue, AT treatment, TDP43 rescue)
CN(C)S(=O)(=O)c1cccc(C(=O)N=C2N=C3C=CC(Cl)=CN3Cc3ccccc32)c1	AT treatment 0.71µM
COc1ccc(OC)c(NC(=O)CSc2ccc(-c3cccs3)nn2)c1	none (no result: aSyn rescue, Mito fusion act, AT treatment)
CC(C)Cn1c(=O)c2ccccc2n2c(CCC(=O)N3CCN(c4ccccc4F)CC3)nnc12	none (no result: aSyn rescue, Mito fusion act, AT treatment)
COc1cccc2cc(/C(=N/O)c3ccccc3)oc12	TDP43 rescue 11µM
